Experimental data as given in PubChem BioAssay (Tox21).
Values joined by “and” are separate entries in the source; they are usually repeats but may differ in a detail not shown here. Equal values may be shown once. Results filed as inconclusive are left out. A structure can be active in one record and inactive in another. Active and inactive are the calls of the source. Unless noted, calls come from the whole dose curve; as a rule, active = well fitted curve in the direction sought with a large enough effect in the repeat runs; inconclusive = weak or mixed curves; inactive = no such curve, though single readings can be large; an effect the other way counts as inactive or inconclusive.

Columns and labels:
[1] = qHTS assay to identify small molecule agonists of the constitutive androstane receptor (CAR) signaling pathway - cell viability counter screen (AID 1224836); note: nearly all actives have a fitted effect of over 45% in size; note: potency is the fitted concentration of half-maximal effect
Summary of the method: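 Using CellTiter-Fluor, viability of HepG2 cells harbouring hCAR and CYP2B6-2.2kb was measured following 23 h incubation with a 15-concentration compound series plus PK11195 (0.75 uM final).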

[2] = qHTS assay to identify small molecule antagonists of the constitutive androstane receptor (CAR) signaling pathway - cell viability counter screen (AID 1224837); note: nearly all actives have a fitted effect of over 45% in size; note: potency is the fitted concentration of half-maximal effect
Summary of the method: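 Read-out: CellTiter-Fluor fluorescence after 23 hr at 37 C/5% CO2. Cells: HepG2 double-stable for hCAR and CYP2B6-2.2kb. Compounds tested at 15 concentrations in the presence of CITCO, final concentration 50 nM.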

[3] = target: Nuclear receptor subfamily 1 group I member 3 (Homo sapiens) (UniProt Q14994); assay: qHTS assay to identify small molecule agonists of the constitutive androstane receptor (CAR) signaling pathway (AID 1224839); note: nearly all actives have a fitted effect of over 15% in size; note: potency is the fitted concentration of half-maximal effect;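 for activation: HepG2 cells stably carrying human CAR and a CYP2B6 luciferase reporter; series mostly up to about 92 µM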
Summary of the method: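 Double-stable HepG2 cells (hCAR, CYP2B6-2.2kb) seeded 4 h before compound addition. Exposure 24 h with 0.75 uM PK11195 final. Luciferase detected by ONE-Glo.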

[4] = qHTS assay to identify small molecule antagonists of the estrogen related receptor signaling pathway with the pleiotropic PPARgamma coactivator (PGC) from Tox21 10K library - cell viability counter screen (AID 1224840; active = well fitted cell-killing curve with a large enough effect in the repeat runs, not every such curve was filed as active; note: nearly all actives have a fitted effect of over 40% in size; note: potency is the fitted concentration of half-maximal effect)
Summary of the method: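 Fluorescence read-out of CellTiter-Fluor viability reagent, added after cells had been exposed to compound in DMSO for 17.5 h at 37 C; 30 min development at 37 C/5% CO2. Cells: PGC/ERR line, 2,000/well.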

[5] = qHTS assay to identify small molecule antagonists of the estrogen related receptor signaling pathway with the pleiotropic PPARgamma coactivator (PGC) from Tox21 10K library (AID 1224841; call rule not given here; note: actives are mostly falling curves and most rising ones were filed inactive; nearly all actives have a fitted effect of over 50% in size; note: potency is the fitted concentration of half-maximal effect)
Summary of the method: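 Luminescence read-out (One-Glo luciferase reagent, 30 min at room temperature) from PGC/ERR cells exposed to DMSO-dissolved test compounds for 18 h at 37 C; cells, 2,000 per well, had been preincubated 6 h before compound transfer.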

[6] = qHTS assay to identify small molecule agonists of the estrogen related receptor signaling pathway with the pleiotropic PPARgamma coactivator (PGC) from Tox21 10K library (AID 1224842); note: nearly all actives have a fitted effect of over 15% in size
Summary of the method: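 Luminescence from One-Glo (30 min, room temperature) measured after PGC/ERR cells had 18 h at 37 C with pinned compound (23 nL in DMSO). Cells had been seeded at 2,000 per well and pre-incubated 6 h.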

[7] = target: Thyrotropin receptor (Homo sapiens) (UniProt P16473); assay: qHTS assay to identify small molecule agonists of the thyroid stimulating hormone receptor (TSHR) signaling pathway (AID 1224843; calls by dose curve; note: nearly all actives have a fitted effect of over 45% in size; note: potency is the fitted concentration of half-maximal effect)
Summary of the method: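 A cell-based cAMP HTRF format was run in TSHR-transfected HEK293 cells, 800 per well. Treatment: 30 min, room temperature. Detection: 1 h with labelled cAMP and anti-cAMP cryptate. Concentration-response over 15 points, three replicates.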

[8] = qHTS assay to identify small molecule agonists of the hypoxia (HIF-1) signaling pathway - cell viability counter screen (AID 1224844; calls by dose curve; note: nearly all actives have a fitted effect of over 50% in size; note: potency is the fitted concentration of half-maximal effect)
Summary of the method: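 CellTiter-Glo luminescence read-out, 30 min RT, taken in the same wells as the beta-lactamase HRE reporter assay; HRE-bla ME-180 cells, 0.5% dialyzed FBS, 17 hr compound treatment at 37C, 5% CO2.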

[9] = qHTS assay to identify small molecule agonists of H2AX (AID 1224845; active = well fitted activation curve with a large enough effect in the signal ratio in the repeat runs, not every such curve was filed as active; the % refers to the signal ratio; note: potency is the fitted concentration of half-maximal effect)
Summary of the method: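 Phospho-H2AX Ser139 measured by HTRF (ex 320 nm; em 665 and 620 nm) after 24 hr antibody incubation. Compounds, 15 concentrations, 0.76% DMSO, were applied to CHO-K1 cells for 3hr at 37C before lysis.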

[10] = target: Nuclear receptor subfamily 1 group I member 3 (Homo sapiens) (UniProt Q14994); assay: qHTS assay to identify small molecule antagonists of the constitutive androstane receptor (CAR) signaling pathway (AID 1224838);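 note: HepG2 cells stably expressing hCAR with CYP2B6 luciferase reporter stimulated by CITCO; nearly all actives have a fitted effect of over 40% in size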
Summary of the method: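 Read-out: ONE-Glo luciferase luminescence after 30 min at room temperature. HepG2-CYP2B6-hCAR double-stable cells, compounds in 15-point titration plus 50 nM CITCO final, 24 h at 37 C/5% CO2.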

Measured: Potency

Thyrotropin receptor (Homo sapiens), sequence (P16473 whole entry, looked up): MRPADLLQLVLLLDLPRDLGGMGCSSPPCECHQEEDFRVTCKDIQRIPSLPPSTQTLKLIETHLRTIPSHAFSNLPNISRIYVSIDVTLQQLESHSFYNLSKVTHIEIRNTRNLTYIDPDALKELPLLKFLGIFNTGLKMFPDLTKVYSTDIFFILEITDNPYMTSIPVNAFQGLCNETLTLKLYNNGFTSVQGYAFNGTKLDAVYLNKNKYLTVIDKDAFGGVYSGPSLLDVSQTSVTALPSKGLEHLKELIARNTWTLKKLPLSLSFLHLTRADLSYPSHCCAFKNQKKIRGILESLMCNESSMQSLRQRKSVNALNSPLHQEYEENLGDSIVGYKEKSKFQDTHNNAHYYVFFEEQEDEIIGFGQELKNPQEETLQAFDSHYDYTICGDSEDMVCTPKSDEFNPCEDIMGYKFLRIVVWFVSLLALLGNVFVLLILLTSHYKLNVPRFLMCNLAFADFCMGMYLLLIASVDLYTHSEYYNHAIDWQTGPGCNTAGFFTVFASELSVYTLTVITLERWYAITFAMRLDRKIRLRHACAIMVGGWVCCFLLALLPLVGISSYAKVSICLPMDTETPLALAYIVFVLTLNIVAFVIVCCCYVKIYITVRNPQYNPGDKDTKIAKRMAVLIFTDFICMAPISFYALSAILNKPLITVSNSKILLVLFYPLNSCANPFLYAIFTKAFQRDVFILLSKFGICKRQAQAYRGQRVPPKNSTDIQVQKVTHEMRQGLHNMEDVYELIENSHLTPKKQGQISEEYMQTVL
Nuclear receptor subfamily 1 group I member 3 (Homo sapiens), sequence (Q14994 whole entry, looked up): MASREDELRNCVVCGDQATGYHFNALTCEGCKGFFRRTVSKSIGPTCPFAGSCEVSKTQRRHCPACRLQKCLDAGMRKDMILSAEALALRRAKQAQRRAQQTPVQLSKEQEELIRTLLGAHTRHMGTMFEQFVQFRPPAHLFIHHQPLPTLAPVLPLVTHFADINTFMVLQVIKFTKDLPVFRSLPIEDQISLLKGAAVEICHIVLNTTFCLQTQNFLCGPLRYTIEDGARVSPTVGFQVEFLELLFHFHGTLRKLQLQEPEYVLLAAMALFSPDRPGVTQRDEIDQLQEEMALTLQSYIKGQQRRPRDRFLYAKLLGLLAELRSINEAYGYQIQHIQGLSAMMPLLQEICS

BrC(Br)C(Br)(Br)Br
inactive: [1] | [2] | [3] | [4]

CCCN(CCC)c1c([N+](=O)[O-])cc(S(N)(=O)=O)cc1[N+](=O)[O-]
inactive: [6]
active: [1] 65.2 µM | [2] 65.2 µM | [3] 16.4 µM | [4] 36.7 µM | [5] 65.2 µM | [7] 5.18 µM | [8] 37 µM | [9] 101 µM

COP(=O)(CCC(=O)NCO)OC
inactive: [1] | [2] | [3] | [4] | [5] | [6] | [7] | [8] | [9]

CC(C)(c1ccc(O)c(-c2ccccc2)c1)c1ccc(O)c(-c2ccccc2)c1
inactive: [6]
active: [1] 54.5 µM | [2] 68.6 µM | [3] 17.2 µM | [4] 54.5 µM | [5] 48.6 µM | [8] 17.4 µM

O=[N+]([O-])c1ccc(Oc2ccc(C(F)(F)F)cc2[N+](=O)[O-])cc1
inactive: [1] | [2] | [10] | [5] | [6] | [7] | [8] | [9]

CC1(C)[C@H](C(=O)O[C@H](C#N)c2cccc(Oc3ccccc3)c2)[C@@H]1/C=C(\Cl)C(F)(F)F
inactive: [1] | [2] | [3] | [4] | [7] | [8] | [9]

Cc1cc(C)cc(OP(=O)(Oc2cc(C)cc(C)c2)Oc2cc(C)cc(C)c2)c1
inactive: [1] | [2] | [4] | [5] | [6] | [7] | [8] | [9]

CCOCCOC(C)=O
inactive: [1] | [2] | [4] | [6] | [7] | [8] | [9]

CC(=[OH+])/C=C(/C)[O-].CC(=[OH+])/C=C(\C)[O-].CC(=[OH+])/C=C(\C)[O-].[Al]
inactive: [1] | [2] | [4] | [8] | [9]

CCCCCCCCCCBr
inactive: [1] | [2] | [4] | [5] | [6] | [8] | [9]

N#Cc1ccccc1Cl
inactive: [1] | [2] | [4] | [6] | [7] | [8] | [9]

[Cl][Sb]([Cl])[Cl]
inactive: [1] | [2] | [3] | [7]

C[C@@H](Oc1ccc(Cl)cc1Cl)C(=O)O
inactive: [1] | [2] | [4] | [7] | [8] | [9]

CC(O)C#N (stereo not given)
inactive: [1] | [2] | [3] | [7] | [8] | [9]

CCC[CH2][Sn]([CH2]CCC)([CH2]CCC)[O]C(=O)c1ccccc1
active: [1] 0.77 µM | [2] 1.22 µM | [4] 1.22 µM | [8] 0.549 µM | [9] 0.505 µM
inactive: [6] | [7]

O=c1[nH]c2ccccc2n1C1CCN(CCCC(c2ccc(F)cc2)c2ccc(F)cc2)CC1
active: [1] 54.5 µM | [2] 54.5 µM | [5] 27.3 µM and 26.6 µM | [8] 21.9 µM
24.3 µM (active) and inactive: [4]
inactive: [6] | [7] | [9]

CCc1ccccc1C
inactive: [1] | [2] | [4] | [5] | [6] | [7] | [8] | [9]

ClC(Cl)=C(Cl)Cl
inactive: [1] | [2] | [3] | [7] | [8] | [9]

Clc1ccc(-c2ccc(Cl)c(Cl)c2Cl)c(Cl)c1Cl
inactive: [1] | [2] | [4] | [5] | [6] | [7] | [9]

COC(=O)N(C(=O)N1CO[C@@]2(C(=O)OC)Cc3cc(Cl)ccc3C2=N1)c1ccc(OC(F)(F)F)cc1
inactive: [1] | [2] | [4] | [6] | [8] | [9]

COC[C@H](C)N(C(=O)CCl)c1c(C)csc1C
inactive: [1] | [2] | [4] | [5] | [6] | [8] | [9]

COc1ccc([N+](=O)[O-])cc1O
inactive: [1] | [2] | [4] | [7] | [8] | [9]

Fc1cccc(Cl)c1CCl
inactive: [1] | [2] | [4] | [7] | [8] | [9]
